{"source": "PubChem BioAssay (NCATS)", "note": "Inconclusive results are not listed. Where a call stands in place of a potency, no number is given. A number with no mark means an inactive call. Activity calls are given as the source filed them. Calls follow the shape of the dose curve; as a rule, active = well fitted curve in the direction sought with a large enough effect; inconclusive = small, poorly fitted or top-dose-only effect, or another doubt; inactive = no such curve, though single readings can be large; an effect the other way counts as inactive or inconclusive."}
{"assay": "Vero cells viability qHTS for Zika virus inhibitors (AID 1347167)", "settings": "cytotoxicity counter-screen (Zika); series mostly up to 45.9 µM", "procedure,_shortened": "(§1)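 Compounds were tested in concentration series on cells grown in DMEM containing 4% FBS. After 24 to 48 hours, cellular ATP was measured by luminescence with CellTiter Glo.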"}
{"smiles": "C[C@@]1(C(=O)O)CC[C@]2(C)CC[C@]3(C)C4=CC(=O)c5cc(O)c(O)cc5[C@]4(C)CC[C@@]3(C)[C@@H]2C1", "outcome": "inactive"}
{"smiles": "C[C@@H]1[C@@H]2Cc3ccc(O)cc3[C@@]1(C)CCN2CC1CC1", "outcome": "inactive"}
{"smiles": "O=c1ccc2[nH]cc(C3=CCNCC3)c2[nH]1", "outcome": "inactive"}
{"smiles": "CC[C@H](C)[C@H]1O[C@]2(C=C[C@@H]1C)C[C@@H]1C[C@@H](C/C=C(\\C)[C@@H](O[C@H]3C[C@H](OC)[C@@H](O[C@H]4C[C@H](OC)[C@@H](O)[C@H](C)O4)[C@H](C)O3)[C@@H](C)/C=C/C=C3\\CO[C@@H]4[C@H](O)C(C)=C[C@@H](C(=O)O1)[C@]34O)O2", "outcome": "inactive"}
{"smiles": "CCCCCOc1cc2c(cc1-c1cc(/C=C/C(=O)O)ccc1O)C(C)(C)CCC2(C)C", "outcome": "inactive"}
{"assay": "HepG2 cells viability qHTS for Zika virus inhibitors (AID 1347168)", "settings": "Zika counter-screen; series mostly up to 45.9 µM", "procedure,_shortened": "as §1"}
{"smiles": "C[C@@]1(C(=O)O)CC[C@]2(C)CC[C@]3(C)C4=CC(=O)c5cc(O)c(O)cc5[C@]4(C)CC[C@@]3(C)[C@@H]2C1", "outcome": "inactive"}
{"smiles": "C[C@@H]1[C@@H]2Cc3ccc(O)cc3[C@@]1(C)CCN2CC1CC1", "outcome": "inactive"}
{"smiles": "O=c1ccc2[nH]cc(C3=CCNCC3)c2[nH]1", "outcome": "inactive"}
{"smiles": "CC[C@H](C)[C@H]1O[C@]2(C=C[C@@H]1C)C[C@@H]1C[C@@H](C/C=C(\\C)[C@@H](O[C@H]3C[C@H](OC)[C@@H](O[C@H]4C[C@H](OC)[C@@H](O)[C@H](C)O4)[C@H](C)O3)[C@@H](C)/C=C/C=C3\\CO[C@@H]4[C@H](O)C(C)=C[C@@H](C(=O)O1)[C@]34O)O2", "outcome": "inactive"}
{"smiles": "CCCCCOc1cc2c(cc1-c1cc(/C=C/C(=O)O)ccc1O)C(C)(C)CCC2(C)C", "outcome": "inactive"}
{"assay": "Tertiary RLuc qRT-PCR qHTS assay for Zika virus inhibitors (AID 1347169); also: nearly all actives have a fitted effect of over 55% in size; also: potency is read from the fitted curve at half-maximal effect; as to activity change, negative = inhibition: top concentration of the series differs between compounds", "settings": "infected Vero cells, reporter luminescence, 48-72 h; series mostly up to 45.9 µM", "procedure,_shortened": "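Orthogonal cell-based readout: luminescence measured 1-1.5 hrs after adding live-cell Renilla substrate to Vero cells that had been infected with ZIKV-RLuc (MOI 1-2) post-compound, incubated 48-72 hrs at 37 degrees C.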"}
{"smiles": "COC(=O)C1(C)CCC(O)C2(C)c3cc(O)c(C(C)C)cc3C(O)C(OC(C)=O)C12", "note": "(centres undefined)", "Potency": "inactive"}
{"smiles": "C[C@@]1(C(=O)O)CC[C@]2(C)CC[C@]3(C)C4=CC(=O)c5cc(O)c(O)cc5[C@]4(C)CC[C@@]3(C)[C@@H]2C1", "Potency": "inactive"}
{"smiles": "O=C1OC2(c3cc(Br)c(O)cc3Oc3c2cc(Br)c(O)[c]3[Hg])c2ccccc21", "note": "(centres undefined)", "activity change, negative = inhibition": "-7.05% [at 0.566 µM]"}
{"smiles": "COc1c(C(C)C)cc2c(c1O)[C@@]1(C(=O)O)CCCC(C)(C)C1CC2", "note": "(some centres undefined)", "Potency": "inactive"}
{"smiles": "C[C@@H]1[C@@H]2Cc3ccc(O)cc3[C@@]1(C)CCN2CC1CC1", "Potency": "inactive"}
{"smiles": "O=c1ccc2[nH]cc(C3=CCNCC3)c2[nH]1", "Potency": "inactive"}
{"smiles": "CCN1CC2(COC)C3[C@@H](OC)C4C1C3(C1C[C@]3(O)[C@H](OC(=O)c5ccccc5)C1[C@]4(OC(C)=O)[C@@H](O)[C@@H]3OC)[C@H](OC)C[C@H]2O", "note": "(some centres undefined)", "Potency": "inactive"}
{"smiles": "CC[C@H](C)[C@H]1O[C@]2(C=C[C@@H]1C)C[C@@H]1C[C@@H](C/C=C(\\C)[C@@H](O[C@H]3C[C@H](OC)[C@@H](O[C@H]4C[C@H](OC)[C@@H](O)[C@H](C)O4)[C@H](C)O3)[C@@H](C)/C=C/C=C3\\CO[C@@H]4[C@H](O)C(C)=C[C@@H](C(=O)O1)[C@]34O)O2", "Potency": "20.8 µM (active)"}
{"smiles": "Oc1cc(Cl)c(Cl)cc1Cl", "activity change, negative = inhibition": "-13.8% [at 5.25 µM]"}
